Compound activity deposited in PubChem BioAssay by National Center for Advancing Translational Sciences (NCATS).
A549 tox: Nrf2 qHTS screen for inhibitors: counterscreen for cytotoxicity; A549 ARE-Fluc cells, CellTiter-Fluor viability, 18-24 h; Potency, µM (titrated, usually from 46 µM), for the others: top-dose activity change, negative = cytotoxicity, hits mostly inhibitors; actives 0.16% (n = 390,000); AID 504648, 2011; also: potency is read from the fitted curve at half-maximal effect
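Cytotoxicity counterscreen: CellTiter-Fluor fluorescence was measured in A549 ARE_Fluc cells after 18-24 h of compound exposure in a concentration series. The subsequent BugLite luminescent read reports ARE-luciferase activity.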
PI4K2A inh: qHTS for small molecular inhibitors of PI4K2A. purified PI4K2A, ADP-Glo luminescence, 1 h; active compounds read low. activity change, negative = inhibition, % at 76.9 µM. actives 0.13% (n = 420,000). AID 1346378, 2018; in the data active = activity change below about -50%; inconclusive = mostly about -30% to -49%;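 also: -100% = wells without enzyme as full effect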
Target sequence (Q9BTU6 whole entry, looked up): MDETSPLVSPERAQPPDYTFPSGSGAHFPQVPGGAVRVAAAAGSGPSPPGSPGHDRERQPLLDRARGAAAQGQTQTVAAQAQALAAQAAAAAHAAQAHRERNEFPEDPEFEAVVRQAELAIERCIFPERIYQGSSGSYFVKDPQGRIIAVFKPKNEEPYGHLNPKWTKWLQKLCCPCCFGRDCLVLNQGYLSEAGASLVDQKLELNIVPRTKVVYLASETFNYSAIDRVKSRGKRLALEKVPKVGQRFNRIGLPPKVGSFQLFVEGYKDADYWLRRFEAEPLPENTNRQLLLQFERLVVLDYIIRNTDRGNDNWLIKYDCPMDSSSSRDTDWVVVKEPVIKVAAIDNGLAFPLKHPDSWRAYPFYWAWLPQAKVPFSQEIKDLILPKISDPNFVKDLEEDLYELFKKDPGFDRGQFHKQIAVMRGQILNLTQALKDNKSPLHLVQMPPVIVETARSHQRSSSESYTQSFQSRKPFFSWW
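PI4K2A activity was measured by ADP-Glo luminescence: enzyme (4 ug/mL stock) and phosphatidylinositol (1.2 mM stock) in Tris pH 7.5/MgCl2/EGTA/Triton X-100 buffer were reacted with ATP (300 microM stock) for one hour at ambient temperature.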
KB-3-1 cytotox: qHTS assay for MDR1-selective chemotherapeutics: Primary screen using the parental adenocarcinoma cell KB-3-1 | KB-3-1 viability, CellTiter-Glo ATP luminescence, 72 h | Potency, µM (series often up to 46.1 µM), actives largely listed as cytotoxic | actives 1.4% (n = 400,000) | AID 1347075, 2019; also: potency is read from the fitted curve at half-maximal effect; nearly all actives have a fitted effect of over 60% in size
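Using CellTiter-Glo luminescence, growth of non-resistant KB-3-1 adenocarcinoma cells is assessed 72 h after pin-tool compound addition at 37 °C. Normalized responses across the concentration series yield fitted curves.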
KB-V1 cytotox: qHTS assay for MDR1-selective chemotherapeutics: Primary screen using the drug-selected MDR subline cells KB-V1; Potency, µM (doses to about 46.1 µM), usual class: cytotoxic; actives 3.4% (n = 400,000); KB-V1 MDR cells viability, CellTiter-Glo, 72 h; also: potency is read from the fitted curve at half-maximal effect; nearly all actives have a fitted effect of over 60% in size
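KB-V1 cells (P-gp-expressing MDR subline of KB-3-1) in phenol-red-free DMEM with 10% FBS were exposed to library compounds over a concentration series for 72 h at 37 degrees C. Viability read by CellTiter-Glo luminescence; concentration-effect curves fitted after normalization.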
Giardia killer: Small Molecules that selectively kill Giardia lamblia: qHTS | activity change, % at 7.66 µM, hits read low | actives 0.15% (n = 340,000) | Giardia lamblia trophozoite viability; in the data active = activity change below about -80%; inconclusive = between about -30% and that limit;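 also: parasites exposed to compound for two days anaerobically before the ATP read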
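Media and compound were dispensed first, then trophozoites at 100 cells/well; plates sat 48 hrs at 37 deg C without oxygen before ATP luminescence reagent was added and read after 15-30 min at room temperature.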
Nrf2 inh: Nrf2 qHTS screen for inhibitors. A549 ARE-Fluc reporter, luciferase luminescence, 18-24 h. Potency, µM (doses to about 46 µM), without a hit: at the highest dose activity change, negative = inhibition, actives largely listed as inhibitors. actives 2.1% (n = 360,000). AID 504444, 2011; also: potency is read from the fitted curve at half-maximal effect; nearly all actives have a fitted effect of over 60% in size
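Two sequential reads on A549 ARE_Fluc cells exposed to compound for 18-24 h: a CellTiter-Fluor fluorescence read for viability, then a luciferase luminescence read for Nrf2/ARE activity.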
An asterisk follows results filed as active; i = inactive; ? = inconclusive; nt = no result given; [ ] = remark or other dose. Sampled rows, rich in hits. Any-hit rate of the full collection: about 5.7%. Unless noted, calls follow the shape of the dose curve; as a rule, active = well fitted curve in the direction sought with a large enough effect; inconclusive = small, poorly fitted or top-dose-only effect, or another doubt; inactive = no such curve, though single readings can be large; an effect the other way counts as inactive or inconclusive. Unless noted, % is scaled to controls: 0 for no effect and ±100 for the full control effect.

SMILES	A549 tox	PI4K2A inh	KB-3-1 cytotox	KB-V1 cytotox	Giardia killer	Nrf2 inh
COc1ccc(C(=O)OCC2CC(c3ccccc3)=NO2)cc1OC (configuration not stated)	-4%	4	i	i	-13	-29%
COc1ccc2c(c1)CC(NC(=O)Nc1ccc(NC(C)=O)cc1)CO2 (configuration not stated)	2%	-2	i	i	nt	nt
COC(=O)N/N=C\c1c(C)nn(-c2ccccc2)c1Cl	-9%	-1	i	i	-3	?
CCC(=O)N1CCc2cc(CNS(=O)(=O)c3ccccc3F)ccc21	2%	-5	nt	nt	nt	nt
Cc1ccnc2ccc(I)cc12	nt	nt	i	i	nt	nt
COc1ccc(-c2ccc3c(c2)O[C@H](CN(C)C(=O)Nc2ccccc2F)[C@@H](C)CN([C@H](C)CO)S3(=O)=O)cc1	nt	4	?	12µM*	nt	nt
Ic1ccc(Nc2nc(NCCN3CCOCC3)nc(N3CCOCC3)n2)cc1	nt	nt	i	i	nt	nt
CCOP(=O)(OCC)C(C)(C)NC(=O)Nc1ccc(Cl)c(Cl)c1	2%	-1	?	?	-6	23µM*
O=C(Nc1ccc(Cl)cn1)c1cccc(S(=O)(=O)N2CCCC2)c1	2%	-2	i	16µM*	-12	?
CC(C(=O)NCC(=O)Nc1ccc(F)c(F)c1F)N1CCN(c2ccc(O)cc2)CC1 (configuration not stated)	-4%	-5	?	i	-3	-14%
CCCCn1c(SCc2nc3ccccc3s2)nc2ccccc2c1=O	11%	-1	23µM*	?	30	3%
CCOc1ccc(C2=CS/C(=C(\C#N)c3nnc4n3CCCCC4)N2CC)cc1	4%	10	i	21µM*	7	?
Cc1ccc(C(=O)Nc2ccc(Br)cc2)cc1S(=O)(=O)N1CCOCC1	-1%	-1	10µM*	4.1µM*	nt	nt
O=C(c1cccs1)N1CC[C@H]2[C@H](CCCN2Cc2ccc(F)cc2)C1	nt	4	nt	nt	nt	nt
CC(=O)N1CCc2c1cccc2S(=O)(=O)NC(CC(C)C)C(=O)Nc1ccc(Cl)c(Cl)c1 (configuration not stated)	nt	-3	nt	nt	nt	nt
COc1ccc(CCN(C)C(=O)c2cc(S(=O)(=O)N3CCCCC3)ccc2Cl)cc1OC	-11%	2	i	?	1	16µM*
Cc1ccc(N(CC(=O)NCc2ccc(F)cc2)C(=O)c2ccco2)cc1C	1%	-4	i	?	6	9%
CCOc1ccccc1NC(=O)c1cc(-c2ccccn2)nc2ccccc12	13%	5	18µM*	?	11	-35%
COc1ccc(-c2cn3nc(N4CCC(C(=O)Nc5cc(Cl)ccc5C)CC4)sc3n2)cc1	0%	4	i	i	nt	12%
O=c1c2c3c(sc2nc(NCCO)n1CCc1ccccc1)CCCCC3	-19%	-1	?	?	-25	-4%
Clc1ccccc1Nc1nnc(-c2ccncc2)s1	0%	?	?	9.2µM*	?	?
Cc1ccc(C(=O)C2CCN(CC(=O)N3CCCC3)CC2)cc1	nt	-1	nt	nt	nt	nt
Cc1ccccc1C(=O)NC1CCN(Cc2nnnn2Cc2ccccc2)CC1	-8%	3	i	?	6	-22%
COc1ccc2ncnc(NCC3CCCO3)c2c1-c1ccc2c(c1)OCO2 (configuration not stated)	-24%	nt	i	i	nt	?
CN1c2ccccc2C(O)=C(C(=S)Nc2ccc(F)c(Cl)c2)S1(=O)=O	?	-4	16µM*	16µM*	-6	?
SMILES	A549 tox	PI4K2A inh	KB-3-1 cytotox	KB-V1 cytotox	Giardia killer	Nrf2 inh
CCOC(=O)CC[C@@H]1CC[C@]2(CCCN(S(=O)(=O)c3ccccc3)C2)O1	nt	3	nt	nt	nt	nt
COc1ccc(OCC(=O)Nc2cccc3ncccc23)cc1	10%	-3	i	?	2	nt
COc1ccc2c(Sc3ccc(C)cc3)c(C(=O)NCC(C)c3ccccc3)[nH]c2c1 (configuration not stated)	5%	3	i	i	nt	?
CCN1CC=C2C(C1)C(c1ccc(Cl)s1)C(C#N)=C(N)C2(C#N)C#N (configuration not stated)	-13%	2	i	15µM*	2	-10%
Cc1cc(C(=O)Nc2nc3c(s2)CCCC3)cs1	1%	-6	i	i	-2	nt
CC(/C=C/c1ccccc1)=N\NC(N)=S	-3%	2	?	18µM*	4	2%
CCn1c2ccccc2c2cc(NS(=O)(=O)c3ccccc3C)ccc21	-25%	18	16µM*	?	-8	?
CC(O)CNc1nc2c(c(=O)n(C)c(=O)n2C)n1Cc1cccc(Br)c1 (configuration not stated)	-13%	-2	?	15µM*	-3	16µM*
CN(Cc1ccccc1)C(=O)c1ccc([N+](=O)[O-])o1	-22%	2	i	?	-87*	-20%
CCNC(=S)N(CCc1c(C)[nH]c2ccc(Cl)cc12)Cc1ccco1	?	4	23µM*	i	12	21µM*
COc1ccccc1/C=C/c1ccnc2ccccc12	nt	nt	i	i	nt	nt
CC[C@@H](CCC(=O)N(c1ccccc1)c1ccccc1)c1ccc(C)cc1	nt	-1	nt	nt	nt	nt
COc1ccc(S(=O)(=O)N(C)C[C@@H]2Oc3c(NC(=O)Nc4ccccc4)cccc3C(=O)N([C@@H](C)CO)C[C@H]2C)cc1	nt	-2	nt	nt	nt	nt
COc1ccc(N2CCN(C(c3ccccc3)c3nnnn3C(C)C)CC2)cc1 (configuration not stated)	-8%	nt	?	i	-2	-2%
CCN(CC)c1ccc(NC(=O)c2cnc3ccccn3c2=O)c(C)c1	-19%	8	i	3.7µM*	8	2.9µM*
COc1cccc(Nc2nc3ccccc3nc2NS(=O)(=O)c2ccc(NC(C)=O)cc2)c1	-14%	-1	i	i	-4	-12%
